Values joined by “and” are separate entries in the source; they are usually repeats but may differ in a detail not shown here. Equal values may be shown once.
Assays:
Assay in all cases: cell viability relative to vehicle control; higher = less cytotoxic
[1] = test system: K562; details: 10 µM; SRSF2 genotype: SRSF2 wt/wt
Outline: (§1)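 Mutant clones made by CRISPR editing and their isogenic wild-type counterparts, from four leukaemia lines, were exposed to a single 10 µM dose of each library compound for 48 h. The supernatant was then removed and CellTiter-Glo luminescence was read. Viability was reported as percent of the on-plate vehicle control.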

[2] = test system: MARIMO; details: 10 µM
Outline: as §1

[3] = test system: MOLM14; details: 10 µM
Outline: as §1

[4] = test system: OCI-AML2; details: 10 µM
Outline: as §1

Row | Compound | cell viability [1] | cell viability ([2]; SRSF2 genotype: SRSF2 P95H/wt) | cell viability ([2]; SRSF2 genotype: SRSF2 wt/wt) | cell viability ([3]; SRSF2 genotype: SRSF2 P95H/wt) | cell viability ([3]; SRSF2 genotype: SRSF2 wt/wt) | cell viability ([4]; SRSF2 genotype: P95H/wt) | cell viability ([4]; SRSF2 genotype: wt/wt)
1 | O=C(/C=C/c1ccc(O)c(O)c1/C=C/c1ccc(O)c(O)c1)O[C@H](Cc1ccc(O)c(O)c1)C(=O)O [Salvianolic acid A] | 70.5% | 86.4% | 94.7% | 73.7% | 62.1% | 98.2% | 95%
2 | COc1cc(-c2cc(-c3ccc(N4CCNCC4)cc3)cnc2C)cc(OC)c1OC | 31.1% | 46.2% | 46.9% | 37.1% | 31.9% | 17.7% | 29.3%
3 | Cn1cc(-c2ccc(F)c(C(F)(F)F)c2)nc1C1CCN(c2ncnc3[nH]ncc23)CC1 | 86% and 80.8% | 88.3% and 83.6% | 96.6% and 99.4% | 92.3% and 80.4% | 95.3% and 97.3% | 85.9% and 77.1% | 92.6% and 79.5%
4 | Nc1nc(N)c2nc(-c3ccccc3)c(N)nc2n1 [Triamterene] | 33% | 98.2% | 101% | 93.7% | 101% | 101% | 101%
5 | CN(c1ncccc1CNc1nc(Nc2ccc3c(c2)CC(=O)N3)ncc1C(F)(F)F)S(C)(=O)=O | 27.9% and 21.1% | 10.2% and 11.6% | 3.77% and 4.68% | 0.98% and 1.3% | 0.43% and 0.45% | 1.6% and 2.15% | 13% and 13.3%
6 | COc1cc(O)cc(O)c1C(=O)C=Cc1ccccc1 [Cardamonin] | 77.8% | 54.5% | 70.9% | 33.1% | 74.1% | 52.6% | 51.2%
7 | Oc1ccc2c(c1)OC[C@]1(O)Cc3cc(O)c(O)cc3[C@H]21 [Brazilin] | 85.9% | 46.3% | 11.3% | 40.4% | 45.2% | 73.2% | 77.5%
8 | CCNC(=O)C#Cc1ccc2c(C(=Nc3ccc(CN(C)C)cc3)c3ccccc3)c(O)[nH]c2c1 | 53.4% | 26.7% | 25.1% | 4.97% | 7.91% | 11.9% | 17.2%
9 | C[C@H]1O[C@@H](O[C@H]2CC[C@@]3(C)[C@@H](CC[C@]4(C)[C@@H]3C=C[C@]35OC[C@@]6(CCC(C)(C)C[C@H]63)[C@@H](O)C[C@]54C)[C@]2(C)CO)[C@H](O)[C@@H](O[C@@H]2O[C@H](CO)[C@@H](O)[C@H](O)[C@H]2O)[C@H]1O [Saikosaponin A] | 23.1% | 40.9% | 46.1% | 23.8% | 28.7% | 42.2% | 45%
10 | O=C1NC(=O)[C@@H](c2cn3c4c(cccc24)CCC3)[C@@H]1c1c[nH]c2ccccc12 [ARQ 197 (Tivantinib)] | 37% | 6.87% | 9.91% | 17.9% | 4.13% | 12.1% | 15.4%
11 | O=C(O[C@@H]1Cc2c(O)cc(O)cc2O[C@H]1c1cc(O)c(O)c(O)c1)c1cc(O)c(O)c(O)c1 [Gallocatechin gallate] | 71% | 91.1% | 91.7% | 77.3% | 67.3% | 94.1% | 87.8%
12 | COc1cc2/c(=N/c3ccc(Br)cc3F)nc[nH]c2cc1OCC1CCN(C)CC1 [Vandetanib (ZD6474)] | 41% | 83% | 97.2% | 57.6% | 68.6% | 77.3% | 75.4%
13 | COc1cccc(-c2ccc(NC(=O)C3=C(C(=O)O)CCC3)c(F)c2)c1 [Vidofludimus] | 93.2% | 115% | 120% | 114% | 108% | 112% | 112%
14 | COc1cc2c[n+](C)c3c4cc5c(cc4ccc3c2cc1OC)OCO5 [Nitidine Chloride] | 46.1% | 38.6% | 34.6% | 0.55% | 0.7% | 0.61% | 0.76%
15 | Nc1cc(N)c(N)cc1N | 69.4% | 104% | 109% | 96.3% | 105% | 103% | 103%
16 | CCS(=O)(=O)N1CCN(c2ccc(Nc3ncc(C(N)=O)c(NC4CC4)n3)cc2)CC1 | 63.2% | 65.2% | 63.1% | 7.8% | 8.15% | 12.1% | 15.5%
17 | O=C(NC1CCNCC1)c1n[nH]cc1NC(=O)c1c(Cl)cccc1Cl | 26.4% and 27.1% | 13.2% and 15.4% | 6.7% and 6.57% | 3.09% and 4.11% | 0.56% and 0.84% | 5.65% and 5.71% | 17.9% and 18%
18 | O=C1[C@H](Cc2ccc(O)cc2)N2C(=O)CCN(C(=O)NCc3ccccc3)[C@H]2CN1Cc1cccc2ccccc12 | 47% and 37.9% | 60.6% and 53.5% | 59.4% and 48.2% | 63.6% and 52% | 43.8% and 35.6% | 54.4% and 45.4% | 42.3% and 36.8%
19 | Cc1cc(C)c(Nc2ccnc(Nc3ccc(C#N)cc3)n2)c(C)c1 [Dapivirine (TMC120)] | 45.5% | 86% | 70.6% | 75% | 81.1% | 69% | 31.3%
20 | COc1cc2ncnc(Nc3ccc(F)c(Cl)c3)c2cc1OCCCN1CCOCC1 [Gefitinib (ZD1839)] |  | 63.4% | 63.1% | 39.7% | 45.2% | 53.4% | 50.9%
21 | O=c1cc(-c2ccc(O)c(O)c2O)oc2ccccc12 | 69.2% | 98.5% | 87.9% | 81.8% | 68.4% | 108% | 105%
22 | O=C(NCCN1CCOCC1)Nc1ccc(C(=O)/C=C/c2cccc(N3CCOCC3)n2)cc1 | 15.2% | 21.2% | 19.2% | 1.13% | 1.01% | 5.44% | 16.6%
23 | CC1(C)CC[C@]2(C(=O)O)CC[C@]3(C)C(=CC[C@@H]4[C@@]5(C)CC[C@H](O[C@@H]6O[C@H](C(=O)O)[C@@H](O)[C@H](O[C@@H]7OC[C@@H](O)[C@H](O)[C@H]7O)[C@H]6O)C(C)(C)[C@@H]5CC[C@]43C)[C@@H]2C1 [Momordin Ic] | 88.8% | 103% | 108% | 110% | 103% | 97.2% | 96.6%
24 | O=C(Cc1cccc(OC(F)(F)F)c1)Nc1ccc(CCCCc2nnc(NC(=O)Cc3ccccn3)s2)nn1 | 58.5% | 23.7% | 21.2% | 44.3% | 53.4% | 20.1% | 24.8%
25 | COc1ccc(F)c(F)c1C(=O)c1cnc(NC2CCN(S(C)(=O)=O)CC2)nc1N | 54.3% | 11.3% | 12.1% | 1.28% | 0.27% | 3.74% | 15.6%
26 | O=C(O)C(=O)O.[NH-]C1CCCCC1[NH-].[Pt+2] (centres undefined) [Oxaliplatin (Eloxatin)] | 72.8% | 22% | 62% | 56.1% | 48.2% | 23.8% | 62.9%
27 | O=C(O[C@@H]1O[C@@H]2COC(=O)c3cc(O)c(O)c(O)c3-c3c(cc(O)c(O)c3O)C(=O)O[C@H]([C@H]1O)[C@@H]2O)c1cc(O)c(O)c(O)c1 [Corilagin] | 81.5% | 86.9% | 81.3% | 86.4% | 82.2% | 103% | 96.2%
28 | Cc1coc2c1C(=O)C(=O)c1c-2ccc2c1CCCC2(C)C [Tanshinone IIA (Tanshinone B)] | 52.2% | 98.2% | 89% | 88.8% | 79.7% | 84.1% | 83.3%
29 | CC=C(C)C(=O)OC1C(OC(C)=O)C2(CO)C(O)CC3(C)C(=CCC4C5(C)CCC(OC6OC(C(=O)O)C(OC7OC(CO)C(O)C(O)C7O)C(O)C6OC6OC(CO)C(O)C(O)C6O)C(C)(CO)C5CCC43C)C2CC1(C)C (centres undefined) [Escin] | 48.9% | 90.1% | 90.1% | 53.3% | 67.9% | 23.9% | 31.4%
30 | C[C@@H]1CCN(C(=O)CC#N)C[C@@H]1N(C)c1ncnc2[nH]ccc12 | 99.6% and 112% | 97.6% and 104% | 99.8% and 112% | 85.3% and 95.7% | 104% | 96.5% and 99.1% | 93.8% and 101%

Reference: the supplement of paper PMC10981050
